NLRP3 yeast inh = NALP3 inflammasome inhibitors in reconstituted yeast, primary screen, luminescence, uHTS. inhibition, % at 10 µM. actives 0.39% (n = 330,000). Yeast reconstituted NLRP3/ASC/caspase-1, beta-gal luminescence, 24 h;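 active = inhibition of 50% or more; inactive = inhibition below 50%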
PfHsp90 set2 = growth inhibition of PfHsp90-expressing yeast, primary screen, antimalarial PfHsp90 inhibitor project, S. cerevisiae, BacTiter-Glo luminescence, single point, set 2; BacTiter-Glo ATP, 48 h; yeast lacking PDR1 and PDR3 efflux regulators; inhibition, % at 9.4 µM; actives 0.32% (n = 310,000);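 active = every replicate shows inhibition above about 80%, whatever the replicate mean, limit read from the data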
NALP1 yeast inh = NALP1 inflammasome inhibitors in reconstituted yeast, colorimetric, S. cerevisiae, triplicate retest. S. cerevisiae NALP1/ASC/caspase-1 growth, X-gal OD620, 72 h. inhibition, % at 10 µM. actives 0.61% (n = 280,000); in the data active = inhibition mostly above about 24%, no sharp cut-off; inactive = mostly below about 32%
tim10-1 inh = growth inhibitors of tim10-1 mutant yeast, primary screen, luminescence, uHTS | S. cerevisiae tim10-1 ts strain growth, BacTiter-Glo, 24 h | actives 2.2% (n = 330,000) | inhibition, % at 20 µM;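 active = inhibition of at least 40%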;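 note: mutant grown at 25 °C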
tim23-1 inh = growth inhibitors of tim23-1 mutant yeast, primary screen, luminescence, uHTS. S. cerevisiae tim23-1 growth, BacTiter-Glo luminescence, 24 h. inhibition, % at 20 µM. actives 1.3% (n = 330,000). AID 463212, 2010;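 active = growth inhibition of the mutant yeast at or above 50%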;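 note: temperature-sensitive mutant grown at 25 °C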
TIM10 inh = growth inhibitors of isogenic TIM10 control yeast, primary screen, counter-screen for tim10-1 yeast inhibitor project, luminescence, uHTS; inhibition, % at 10 µM; S. cerevisiae TIM10 strain growth, BacTiter-Glo luminescence, 24 h; actives 1.4% (n = 330,000);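 active = inhibition of 40% or more at the single tested concentration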;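 note: wild-type TIM10 isogenic control strain grown at permissive 25 °C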
NALP3 yeast conf = NALP3 inhibitors retested in yeast, confirmation, luminescence, single concentration; shares compounds with NLRP3 yeast inh; yeast expressing human NALP3; inhibition, % at 10 µM; actives 81% (n = 1,300); in the data active = inhibition above about 48%
Casp1 ASC ctr = CASP1-PYCARD signaling inhibition in yeast, confirmatory test, counterassay for NLRP3 inhibitor program, one-dose; shares compounds with NLRP3 yeast inh; yeast expressing Caspase-1-ASC, luminescence counter screen; inhibition, % at 10 µM; actives 66% (n = 1,000); AID 488784, 2010
NALP3 yeast rt = NALP3 inhibitors in yeast, repeat test, confirmation, luminescence, single concentration, retest | shares compounds with NLRP3 yeast inh | yeast expressing human NALP3, luminescence read-out | inhibition, % at 10 µM | actives 53% (n = 1,000) | AID 488794, 2010
tim10-1 conf = growth inhibitors of tim10-1 mutant yeast, confirmation, single concentration, luminescence, S. cerevisiae; S. cerevisiae tim10-1 ts strain growth, BacTiter-Glo, 24 h; actives 56% (n = 7,400); AID 463213, 2010; inhibition, % at 20 µM; shares compounds with tim10-1 inh;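 active = inhibition of yeast growth at or above a set limit in either of two repeat tests at 20 µM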;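 note: tim10-1 mutant grown at permissive 25 °C to find synthetic lethal compounds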
TIM10 conf = growth inhibitors of wild-type TIM10 yeast, confirmation, counter-screen for tim10-1 synthetic lethality project, single concentration, luminescence, S. cerevisiae; shares compounds with TIM10 inh; S. cerevisiae tim10 strain growth, BacTiter-Glo luminescence, 24 h; inhibition, % at 10 µM; actives 63% (n = 4,600);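 active = inhibition of yeast growth at or above a set limit in either of two replicates at 10 µM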; note: this counterscreen used the strain with wild-type TIM10
tim23-1 conf = tim23-1 mutant yeast growth inhibitors, confirmation, luminescence, single concentration. shares compounds with tim23-1 inh. S. cerevisiae tim23-1 growth, BacTiter-Glo luminescence, 24 h. inhibition, % at 20 µM. actives 83% (n = 4,400). AID 463218, 2010;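 active = inhibition above about 39% in either of two replicate wells at 20 µM, limit read from the data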;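 note: temperature-sensitive tim23-1 mutant grown at 25 °C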
Large screens that a line does not name were inactive (follow-up assays come after a bar, where shown). Only some compounds are listed: those with a hit (about 4.1% of all), similar ones and a draw of the others. Cut-off read from the data, not from the text of the source, unless noted: active = inhibition above about 50%; inactive = the rest.

Cc1ccc(C)c(Sc2ccc(NC(=O)CCl)cc2)c1	NLRP3 yeast inh 81, tim10-1 inh 57, tim23-1 inh 74, TIM10 inh 51 (no result: PfHsp90 set2, NALP1 yeast inh) | NALP3 yeast conf 81 | Casp1 ASC ctr 88 | NALP3 yeast rt 74 | tim10-1 conf 55 | TIM10 conf 36 | tim23-1 conf 49
Cc1ccc(N2CC(C(=O)N3CCC(C(=O)NCCCOC(C)C)CC3)CC2=O)cc1 (stereo not drawn)	none
Cn1c2ccccc2c(=O)c2c(=O)n(C3CCCCC3)c(-c3cccs3)nc21	NLRP3 yeast inh 58.3, tim10-1 inh 43.4, tim23-1 inh 60.5 | NALP3 yeast conf 70.7 | Casp1 ASC ctr 55.4 | NALP3 yeast rt 52.0 | tim10-1 conf 36.0 | tim23-1 conf 69.2
Cc1ccc(-c2nc(CNC(=O)c3cc(C)on3)cs2)cc1	NLRP3 yeast inh 65.6, tim23-1 inh 52.6 | NALP3 yeast conf 74.8 | Casp1 ASC ctr 68.2 | NALP3 yeast rt 53.6 | tim23-1 conf 40.6
CC1(C)CC(=O)C(=Cc2cn(-c3ccccc3)nc2-c2ccccc2)C(=O)C1	NLRP3 yeast inh 53.9, tim23-1 inh 64.2, TIM10 inh 64.2 (no result: NALP1 yeast inh) | NALP3 yeast conf 83.2 | Casp1 ASC ctr inactive | NALP3 yeast rt inactive | TIM10 conf inactive | tim23-1 conf inactive
C/C(CC(C)(C)C1CCCCC1)=N\NC(N)=S	NLRP3 yeast inh 54.5, tim10-1 inh 68.8, tim23-1 inh 78.5, TIM10 inh 55.1 | NALP3 yeast conf inactive | tim10-1 conf 70.2 | TIM10 conf 72.7 | tim23-1 conf 63.6
CC(C)Oc1ccc(/C=C(\C#N)C(=O)NC2CC2)cc1	none (no result: NALP1 yeast inh)
CS(=O)(=O)n1nc(-c2ccc(Cl)cc2)nc1N	none
COc1ccc(C(=O)Nc2nc3ccccc3[nH]2)cc1	NLRP3 yeast inh 50.5, tim23-1 inh 59.6 | NALP3 yeast conf 80.8 | Casp1 ASC ctr 59.8 | NALP3 yeast rt inactive | tim23-1 conf 60.8
COc1cccc(C(=O)Nc2nc(-c3ccccc3)c(-c3ccccc3)o2)c1	none
O=C(Nc1cccc(F)c1)c1ccccc1	NLRP3 yeast inh 59.9, tim23-1 inh 50.1, TIM10 inh 52.7 (no result: PfHsp90 set2) | NALP3 yeast conf 83.5 | Casp1 ASC ctr 68.2 | NALP3 yeast rt 67.9 | TIM10 conf 47.5 | tim23-1 conf 65.5
Cc1ccc(C)c2[nH]c(=O)c(CCNC(=O)CCc3ccccc3)cc12	none
CCC(=O)Nc1ccc(C(=O)COC(=O)Cc2ccsc2)cc1	none (no result: NALP1 yeast inh)
Cc1cc(C)c(NC(=O)CNC(=O)CSc2nnc(N)s2)c(C)c1	none (no result: PfHsp90 set2, NALP1 yeast inh)
Nc1nc(-c2ccc(Oc3ccccc3)cc2)cs1	NLRP3 yeast inh 97, NALP1 yeast inh 98, tim23-1 inh 57 | NALP3 yeast conf 57 | Casp1 ASC ctr 99 | NALP3 yeast rt 99 | tim23-1 conf 48
Cn1nnc(NC(=S)NC(=O)c2cccc3ccccc23)n1	NLRP3 yeast inh 55.5, tim10-1 inh 52.8, tim23-1 inh 56.6 | NALP3 yeast conf 63.5 | Casp1 ASC ctr 71.3 | NALP3 yeast rt 54.7 | tim10-1 conf inactive | tim23-1 conf inactive
O=C1Nc2ccccc2/C1=C/c1ccccc1Cl	NLRP3 yeast inh 54.6, tim23-1 inh 53.5 | NALP3 yeast conf 68.6 | Casp1 ASC ctr inactive | NALP3 yeast rt inactive | tim23-1 conf 46.5
CC(C)Oc1ccc(C(=O)/C=C2/C(=O)Nc3ccccc32)cc1	NLRP3 yeast inh 65, PfHsp90 set2 107, tim10-1 inh 69, tim23-1 inh 88, TIM10 inh 76 | NALP3 yeast conf 76 | Casp1 ASC ctr 86 | NALP3 yeast rt 64 | tim10-1 conf 76 | TIM10 conf 69 | tim23-1 conf 85
CC(=O)N/C(=C/C(C)C)c1ccccc1	none (no result: NALP1 yeast inh)
Cn1nc(-c2ccc(Cl)cc2)nc2c(=O)n(C)c(=O)nc1-2	NLRP3 yeast inh 96.2, NALP1 yeast inh 48.1, tim10-1 inh 93.2, tim23-1 inh 77.3, TIM10 inh 94.5 (no result: PfHsp90 set2) | NALP3 yeast conf 99.0 | Casp1 ASC ctr 99.0 | NALP3 yeast rt 99.0 | tim10-1 conf 92.0 | TIM10 conf 98.6 | tim23-1 conf 80.0
Nc1nc2sc3c(c2c(=O)s1)CCCC3	NLRP3 yeast inh 71, tim10-1 inh 54, tim23-1 inh 73, TIM10 inh 44 | NALP3 yeast conf 83 | Casp1 ASC ctr 70 | NALP3 yeast rt 80 | tim10-1 conf inactive | TIM10 conf 33 | tim23-1 conf 52
O=C(COC(=O)CCCOc1ccccc1)NC1CCS(=O)(=O)C1 (stereo not drawn)	none (no result: NALP1 yeast inh)
Cc1ccc(NC(=O)c2ccccc2OCC(=O)c2ccccc2)cc1	none
Cc1ccc(OCCn2cc(/C=C(\C#N)C(=O)NCC3CCCO3)c3ccccc32)cc1 (stereo not drawn)	none
O=C(N/N=C/c1ccc([N+](=O)[O-])o1)c1cc2c(ccc3ccccc32)o1	none (no result: NLRP3 yeast inh, tim10-1 inh, tim23-1 inh, TIM10 inh)
c1ccc(-c2ncc(-c3ccn[nH]3)s2)cc1	NLRP3 yeast inh 65, tim23-1 inh 56, TIM10 inh 49 | NALP3 yeast conf 84 | Casp1 ASC ctr 79 | NALP3 yeast rt 64 | TIM10 conf inactive | tim23-1 conf 68
COc1ccc(OC)c(NS(=O)(=O)c2ccc3c(c2)C(C)(C)C(=O)N3C)c1	none (no result: PfHsp90 set2)
O=c1[nH]c(CSc2nc3ccccc3s2)nc2ccccc12	none (no result: NALP1 yeast inh)
O[C@@H]1[C@@H](O)C=C2CCN3Cc4cc5c(cc4[C@H]1C23)OCO5 (stereo partly drawn)	NLRP3 yeast inh 63.8, tim10-1 inh 87.7, tim23-1 inh 75.8, TIM10 inh 90.3 (no result: NALP1 yeast inh) | NALP3 yeast conf 79.1 | Casp1 ASC ctr 59.7 | NALP3 yeast rt 57.9 | tim10-1 conf 83.7 | TIM10 conf 89.3 | tim23-1 conf 77.3
COc1ccc(CN2CCN(CCc3ccccc3)C(CCO)C2)c(Cl)c1OC (stereo not drawn)	none

Screens deposited in PubChem BioAssay by several laboratories.
